Only some compounds are listed: those with a hit (about 21% of all), similar ones and a draw of the others.
Pf growth 96h – P. falciparum growth inhibition at 96 hour, primary screen for plastid delayed-death inhibitors | P. falciparum luciferase reporter growth, 96 h | Potency, µM (top dose mostly 28.7 µM), without a hit: at the highest dose activity change, negative = inhibition, actives largely listed as inhibitors | actives 6.9% (n = 320,000); also: potency is read from the fitted curve at half-maximal effect; % is scaled to controls: 0 for no effect and ±100 for the full control effect
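Erythrocytes infected with luciferase-expressing P. falciparum were dispensed at 2% hematocrit and 0.05% parasitemia (final), then incubated with compounds 96 hours at 37 C in 5% CO2. Luminescence after detection reagent addition reported growth.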
CHX counter – counter-screen for Shiga toxin inhibitors: cycloheximide protein synthesis inhibition | cell reporter, cycloheximide protein synthesis inhibition counterscreen | max response, % | actives 12% (n = 300,000); in the data active = max response mostly above about 13%, no sharp cut-off; inactive = mostly below about 14%; also: read at 38.3 µM for the half of the compounds with a filed dose; 0% is about no effect
HCMV inh – human cytomegalovirus inhibition | activity change, negative = inhibition, % at 57.5 µM | actives 4.5% (n = 410,000) | AID 1259415 | HFF cells, HCMV-luciferase reporter, 72 h; stronger effect = lower value; in the data active = activity change below about -60%; inconclusive = no clear call, values can overlap the other calls; inactive = above about -39%; also: % is scaled to controls: 0 for no effect and ±100 for the full control effect
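HFF cells seeded 16 h at 37C, treated with compounds, infected with luciferase-reporter HCMV at MOI 1 PFU/cell; luciferase read at 72 h post infection, normalized to buffer-only and Salinomycin controls.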
HCV inh – blocks hepatitis C virus; Huh7.5.1 HCVcc-Cre infection, luciferase reporter, 44 h; Potency, µM (doses to about 41.8 µM), without a hit: at the highest dose activity change, negative = inhibition, hits mostly inhibitors; actives 3.4% (n = 340,000); AID 651820; also: potency is read from the fitted curve at half-maximal effect; % is scaled to controls: 0 for no effect and ±100 for the full control effect
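Seed cells (1,000/well) for 4 h; treat with compound and infect with HCVcc-Cre, moi about 0.5. Incubate 44 h, then detect luciferase activity.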
Shiga toxin inh – blocks Shiga toxin action in Vero cells; Vero cells, Shiga toxin protein synthesis inhibition reporter; actives 9.2% (n = 290,000); inhibition, % at 38.7 µM; in the data active = inhibition mostly above about 28%, no sharp cut-off; inactive = mostly below about 43%; also: 0% is about no effect
Pf growth 48h – inhibits P. falciparum growth in the first generation, 48 h; P. falciparum luciferase growth in erythrocytes, 48 h; Potency, µM (highest dose often 28.7 µM), for the others: at the highest dose activity change, negative = inhibition, most hits filed as inhibitors; actives 5.9% (n = 310,000); AID 504832; also: potency is read from the fitted curve at half-maximal effect; % is scaled to controls: 0 for no effect and ±100 for the full control effect
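Erythrocytes infected with P. falciparum carrying an integrated firefly luciferase reporter (2% hematocrit, 0.1% parasitemia final) were exposed to compounds in RPMI 1640 with 0.5% Albumax at 37 C, 5% CO2. Growth inhibition was scored as reduced luminescence.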
* hit, by the source's call. Unless noted, calls follow the shape of the dose curve; as a rule, active = well fitted inhibition curve with a large enough effect; inconclusive = small, poorly fitted or top-dose-only effect, or another doubt; inactive = no such curve, though single readings can be large or run the other way.

COc1ccccc1N(CC(=O)NC1CCCC1)S(=O)(=O)c1ccc(C)cc1 was read as Pf growth 96h 15%, CHX counter -6, HCMV inh -17, HCV inh -9%, Shiga toxin inh -1 and Pf growth 48h inconclusive.
Screening c1ccc(-c2cc(N3CCOCC3)nc3ccccc23)cc1 returned Pf growth 96h -9%, CHX counter -1, HCMV inh -25, HCV inh inconclusive, Shiga toxin inh -26 and Pf growth 48h 3%.
Screening CC(C)CCNC(=O)CN1C(=O)CCn2nc(-c3cn(C)c4ccccc34)cc21 returned HCMV inh 17.
`COc1cc(OC)cc(OCC(O)Cn2cnc3cc(C)c(C)cc32)c1` (centres undefined) gave Pf growth 96h 10µM*, CHX counter -2, HCMV inh 18, HCV inh inconclusive and Shiga toxin inh -14.
CC1(C)C[C@@]2(C)CCC3=CC(=O)C=C[C@@]32O1 was read as HCMV inh -26.
Cc1cc(N2C(=O)C(=O)/C(=C(/O)c3ccc(F)cc3)C2c2ccc(F)cc2)no1 (centres undefined) was read as Pf growth 96h 0.83µM*, CHX counter -2, HCMV inh 2, HCV inh 16%, Shiga toxin inh -5 and Pf growth 48h 15%.
`CCn1c(SCC(=O)NC2=NCCS2)nnc1C(C)NC(=O)c1ccccc1Br` (centres undefined) gave Pf growth 96h -4%, CHX counter -5, HCMV inh 17, HCV inh -6%, Shiga toxin inh 29 and Pf growth 48h 31%.
N#Cc1cccc(NC(=O)COC(=O)c2ccccc2Sc2ccccc2C#N)c1 was read as Pf growth 96h 30%, CHX counter 0, HCMV inh -21, HCV inh 9%, Shiga toxin inh 3 and Pf growth 48h 30%.
Screening COc1cccc(C(=O)NNC(=O)c2ccccc2)c1 returned Pf growth 96h inconclusive, CHX counter 43*, HCMV inh 187, HCV inh 3%, Shiga toxin inh 69* and Pf growth 48h 68%.
`O=C(Nc1ccc2oc(-c3ccncc3)nc2c1)c1ccccc1` gave Pf growth 96h 156%, CHX counter 6, HCMV inh inconclusive, HCV inh 0%, Shiga toxin inh 18 and Pf growth 48h 7%.
CC(=O)c1ccc(NC(=O)c2ccc3nc(C)sc3c2)cc1 was read as Pf growth 96h 31%, CHX counter 87*, HCMV inh 16, HCV inh -26% and Pf growth 48h 1%.
`CCc1cc2c3c(c(=O)oc2cc1OCC(=O)OC)CCCC3` gave Pf growth 96h inconclusive, CHX counter -2, HCMV inh -28, HCV inh -8%, Shiga toxin inh -8 and Pf growth 48h 44%.
COc1cccc(N=NC2C(=O)N(C(N)=S)N=C2C)c1 (centres undefined) was read as HCMV inh 30 and HCV inh inconclusive.
CN(C)CCN(C(=O)c1cccs1)c1nc2cc3c(cc2s1)OCCO3 was read as Pf growth 96h 52%, CHX counter 51*, HCMV inh 133, HCV inh 17%, Shiga toxin inh 82 and Pf growth 48h 77%.
For O=C(Nc1ccncc1)Nc1ccc(F)c(Cl)c1 the results were Pf growth 96h 20%, CHX counter 15, HCMV inh 2, HCV inh 3%, Shiga toxin inh 30 and Pf growth 48h 3.3µM*.
Screening COc1ccc(OCCOC(=O)CNS(=O)(=O)c2ccc(SC)c([N+](=O)[O-])c2)cc1 returned Pf growth 96h 19%, HCMV inh 0, HCV inh 1% and Pf growth 48h 11%.
`COC(=O)C(c1ccccc1)(c1cn(C)c2c(C)cccc12)C(Nc1ccccc1)c1ccccc1` (centres undefined) gave HCMV inh -17.
